NIH3T3 tox: Cytotoxic Profiling in NIH 3T3 Cell Line of Diverse Libraries Using Quantitative High-Throughput Screening | AID 1345082, 2018 | Potency, µM (series often up to 96.7 µM), inactives show at the highest dose activity change, negative = cytotoxicity, most hits filed as inhibitors | NIH 3T3 viability, CellTiter-Glo ATP luminescence, 48-72 h | hit rate 4.3% among 94,000; note: % is set by controls: 0 for no effect and ±100 for the full control effect; nearly all actives have a fitted effect of over 55% in size
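Cytotoxicity is measured as loss of cellular ATP: NIH 3T3 cells (400/well) are exposed to compound for 48 or 72 hr at 37 °C, then CellTiter-Glo luminescence is imaged after 10 min at room temperature.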
FLuc inh-1: Firefly luciferase inhibition profiling of diverse chemical library using quantitative high-throughput screening. AID 1347043, 2019. hit rate 2.5% among 76,000. Luciferin 4-monooxygenase (Photinus pyralis), P08659. purified P. pyralis luciferase, luminescence, biochemical. Potency, µM (titrated, usually from 115 µM), actives largely listed as inhibitors; note: % is set by controls: 0 for no effect and ±100 for the full control effect; nearly all actives have a fitted effect of over 65% in size
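Purified P. pyralis luciferase (10nM final) in 50mM Tris acetate pH 7.5, 10mM Mg acetate, 0.01% Tween-20, 0.05% BSA with 10uM D-luciferin and 10uM ATP. Compounds titrated qHTS. Luminescence imaged on CCD.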
HEK293 tox: Cytotoxic Profiling in HEK 293 Cell Line of Diverse Libraries Using Quantitative High-Throughput Screening. HEK 293 viability, ATP luminescence (CellTiter-Glo), 48-72 h. Potency, µM (top dose mostly 115 µM), inactives show at the highest dose activity change, negative = cytotoxicity, usual class: inhibitors. hit rate 6.6% among 94,000. AID 1345083, 2018; note: % is set by controls: 0 for no effect and ±100 for the full control effect; nearly all actives have a fitted effect of over 60% in size
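qHTS cytotoxicity; HEK 293, 250 cells/well; compound pinned; 48 or 72 hr, 37 degree Celsius, 5% CO2, 95% humidity; CellTiter-Glo, 10 min RT; luminescence (ATP).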
GPT2 inhibitor: Primary qHTS assay for inhibitors of Glutamate pyruvate transaminase 2 (GPT2); Alanine aminotransferase 2 (Homo sapiens), Q8TD30; Recombinant GPT2, coupled pyruvate oxidase/HRP Amplex Red fluorescence; Potency, µM (top dose mostly 57.7 µM), inactives show at the top dose activity change, negative = inhibition, hits mostly inhibitors; hit rate 0.25% among 100,000; AID 1671188, 2021; note: % is set by controls: 0 for no effect and ±100 for the full control effect; nearly all actives have a fitted effect of over 60% in size
Target sequence (Q8TD30 whole entry, looked up): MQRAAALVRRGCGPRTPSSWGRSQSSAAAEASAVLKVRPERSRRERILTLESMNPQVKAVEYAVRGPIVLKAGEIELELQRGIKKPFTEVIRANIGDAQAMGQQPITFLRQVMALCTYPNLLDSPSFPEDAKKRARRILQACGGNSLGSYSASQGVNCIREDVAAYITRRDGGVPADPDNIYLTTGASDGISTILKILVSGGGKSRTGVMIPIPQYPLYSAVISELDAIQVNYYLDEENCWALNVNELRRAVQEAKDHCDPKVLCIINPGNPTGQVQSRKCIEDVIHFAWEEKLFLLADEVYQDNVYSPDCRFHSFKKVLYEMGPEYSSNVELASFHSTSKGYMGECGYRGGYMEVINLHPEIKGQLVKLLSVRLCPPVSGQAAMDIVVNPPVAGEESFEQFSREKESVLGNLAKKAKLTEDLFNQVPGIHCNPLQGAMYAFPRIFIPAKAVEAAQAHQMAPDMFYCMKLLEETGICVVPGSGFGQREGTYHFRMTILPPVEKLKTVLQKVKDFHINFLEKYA
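GPT2 10ng/uL, a-KG 250uM, L-Ala 2mM, HEPES pH7.5 + 0.0001% Tween; 30 min RT. Then Amplex mix (PO/HRP/ThPP), 30 min RT dark, fluorescence. AOA 50uM used as positive control.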
NPR1 antag: Natriuretic polypeptide receptor (hNpr1) antagonism - Primary qHTS | hit rate 1.6% among 76,000 | Atrial natriuretic peptide receptor 1 (Homo sapiens), P16066 | Potency, µM (top dose mostly 46.3 µM), for inactives: at the highest dose activity change, negative = inhibition, hits mostly inhibitors | HEK293 hNpr1 GloSensor cGMP, ANP-stimulated luminescence; calls by dose curve; note: % is set by controls: 0 for no effect and ±100 for the full control effect; nearly all actives have a fitted effect of over 60% in size
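HEK293 cells stably expressing human Npr1 and cGMP GloSensor pGS-40F, loaded 2 h with 2% GloSensor reagent, given compound 30 min at room temperature. Luminescence read before and 20 min after 0.1 nM hNppA.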
FLuc SDR -ATP: Firefly luciferase (FLuc-C-HiBiT) SDR gain of signal screen - without ATP | Potency, µM (series often up to 32.7 µM), for inactives: at the top dose activation (signal gain), usual class: activators | Purified FLuc-C-HiBiT, Nano-Glo HiBiT luminescence, no ATP | hit rate 7.8% among 1,300 | shares compounds with FLuc inh-1; note: nearly all actives have a fitted effect of over 55% in size
FLuc SDR ATP: Firefly luciferase (FLuc-C-HiBiT) SDR gain of signal screen - plus ATP; hit rate 8.7% among 1,300; Potency, µM (titrated, usually from 32.7 µM), inactives show top-dose activation (gain of signal), hits mostly activators; purified FLuc-C-HiBiT + ATP, HiBiT complementation luminescence; shares compounds with FLuc inh-1;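 note: signal reports ligand binding via conformational change of the enzyme rather than luciferase catalysis; % of control where 0% means no effect; nearly all actives have a fitted effect of over 55% in size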
FLuc inh-2: Firefly luciferase (FLuc-C-HiBiT) enzymatic inhibition screen - Functional assay. shares compounds with FLuc inh-1. purified FLuc-C-HiBiT enzyme, luciferin luminescence. Potency, µM (doses to about 32.7 µM), inactives show top-dose activity change, negative = inhibition, hits mostly inhibitors. hit rate 42% among 1,300; note: % is set by controls: 0 for no effect and ±100 for the full control effect; nearly all actives have a fitted effect of over 70% in size
Numbers without * were called inactive; i = inactive; ? = inconclusive; . = not tested or not shown; [ ] = remark or other dose. Most compounds without a hit are left out; they make up all but 10% or so of the library. Unless noted, calls come from the whole dose curve; as a rule, active = well fitted curve in the direction sought with a large enough effect; inconclusive = small, poorly fitted or top-dose-only effect, or another doubt; inactive = no such curve, though single readings can be large; an effect the other way counts as inactive or inconclusive. Potency is the fitted concentration of half-maximal effect.

SMILES	NIH3T3 tox	FLuc inh-1	HEK293 tox	GPT2 inhibitor	NPR1 antag	FLuc SDR -ATP	FLuc SDR ATP	FLuc inh-2
CCOc1ccccc1NC(=O)Nc1cccc(-c2ccc(N3CCOCC3)nn2)c1	?	2.8µM*	25µM*	1%	-25%	28%	?	3.9µM*
CN(C)C[C@@H]1CN(C)C[C@H]1NS(=O)(=O)c1ccc2c(c1)CCCC2	-7%	i	-21%	i	1%	.	.	.
CC1CCC(NC(=O)C2CCN(C(=O)c3ncn4c3COC(c3ccccc3)C4)CC2)CC1 (stereo unspecified)	i	2.8µM*	4%	i	0%	12%	3.1µM*	2.5µM*
Cc1cc(C)c(CNC(=O)c2cc(-c3ccccc3O)cc3c2OCCN3C)c(=O)[nH]1	?	i	?	i	-12%[70.6 µM]	.	.	.
CNC(=O)c1cc(C)nc2onc(C3CCN(C(=O)C4CC4)CC3)c12	-19%	.	-11%	.	.	.	.	.
Cc1ccc(-n2ncc3c(NC4CCCC4)ncnc32)cc1	.	.	.	.	.	?	?	0.62µM*
Cc1ccc2nc(CO[C@H]3CN(CC4CC4)C[C@H]3F)[nH]c2c1	-7%[138 µM]	i	-21%[172 µM]	i	-12%[70.6 µM]	.	.	.
CCNC(=O)N[C@H]1CO[C@H]2[C@@H]1OC[C@@H]2Nc1nccc(-c2ccc(OC)cc2)n1	?	i	?	i	1%[70.6 µM]	.	.	.
Oc1cc(-c2nc3ccccc3s2)cc2c1OCCN(Cc1cccn1-c1ncccn1)C2	.	.	.	.	.	10%	7%	-13%
COc1ccc(-c2cccc(COc3cnc4c(ccn4CC(=O)O)c3)c2)c(C)c1	?	i	?	1%[88.5 µM]	-11%[70.6 µM]	9%	8%	-6%
COc1ccc(-c2noc([C@@H]3C[C@H](NS(=O)(=O)c4cccs4)CN3C)n2)cc1	?	?	?	4%[88.5 µM]	?	.	.	.
COc1cccc(N2C(=O)NC(=NC3CCCC3)C23CCN(CCC(C)C)C3)c1 (stereo unspecified)	?	.	?	-6%	.	.	.	.
COc1ccc(-c2cc(-c3c(C)noc3C)c3cncn3c2)cc1	?	i	?	-14%[88.5 µM]	-3%[70.6 µM]	.	.	.
CCn1cc(C(=O)N2C[C@@H](COc3ccccc3)[C@H](C(N)=O)C2)cn1	-9%	i	3%	-24%	-4%	.	.	.
O=C(Cc1cccc(F)c1)N1CCC(N2C(=O)C3(CCCCC3)C2c2ccccc2)CC1 (stereo unspecified)	?	.	?	-9%	.	.	.	.
Cc1c(-c2ccccc2F)[nH]c2ccc(CNC(=O)C3C=CCN3)cc12 (stereo unspecified)	?	10µM*	?	0%	-23%	19%	13%	?
O=C(NC1CCN(c2nc3ncccc3o2)C1)c1ccc(C(F)(F)F)cc1 (stereo unspecified)	-12%	.	0%	i	.	.	.	.
COCC(=O)N1CCN(c2nccc(Nc3ccccc3F)n2)CC1	-20%	.	2%	-5%	.	.	.	.
C[C@@H]1C(=O)O[C@H]2[C@H]1CC[C@@]1(C)Cc3sc(Nc4cccnc4)nc3[C@@H](C)[C@H]21	-22%[174 µM]	0.79µM*	-5%[172 µM]	-8%[88.5 µM]	16µM*	1µM*	?	0.45µM*
Cc1ccc(S(=O)(=O)NCCn2c(C)cnc2C2CCC2)c(C)c1	-14%	i	?	i	-17%	.	.	.
